Screens (PubChem)
ATXN viability = cell viability loss in ATXN counter-screen; AID 651635; Potency, µM (titrated, usually from 56.7 µM), actives largely listed as cytotoxic; 400,000 tested, 0.49% active; S2 cells (HEK-293 line with an ATXN2-luciferase reporter) viability, CellTiter-Fluor protease fluorescence, 24 h; note: nearly all actives have a fitted effect of over 40% in size
KB-3-1 cytotox = kills parental KB-3-1 adenocarcinoma cells; KB-3-1 viability, CellTiter-Glo ATP luminescence, 72 h; Potency, µM (titrated, usually from 46.1 µM), actives largely listed as cytotoxic; 400,000 tested, 1.4% active; note: % is set by controls: 0 for no effect and ±100 for the full control effect; nearly all actives have a fitted effect of over 60% in size
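Parental KB-3-1 adenocarcinoma cells in phenol-red-free DMEM with 10% FBS were pin-treated with compounds at several concentrations, incubated 72 h at 37 °C, and viability read by CellTiter-Glo luminescence; concentration-effect curves were fitted after normalization.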
ATXN2 expr inh = reduces ATXN2 reporter expression in HEK-293 cells; HEK-293 ATXN2-luciferase reporter, luminescence, 24 h; Potency, µM (top dose mostly 57 µM), without a hit: at the highest dose activity change, negative = inhibition, usual class: inhibitors; 360,000 tested, 0.72% active; note: % is set by controls: 0 for no effect and ±100 for the full control effect; nearly all actives have a fitted effect of over 55% in size
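qHTS (up to 57 uM final) was run with 24 h compound exposure of reporter cells at 37 °C. Each well was multiplexed: SteadyGlo luminescence measured ATXN2-luciferase expression after a fluorogenic Gly-Phe-AFC viability readout (25 uM final).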
HT1080NT lethal = kills 2HG-producing HT-1080-NT fibrosarcoma cells. HT-1080-NT fibrosarcoma viability, CellTiter-Glo ATP luminescence, 48 h. Potency, µM (highest dose often 46.1 µM), without a hit: top-dose activity, negative = less viability, actives largely listed as cytotoxic. 360,000 tested, 1.6% active;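 note: NT is the 2HG producing partner of a matched IDH1 knockdown line; 0% = DMSO-treated cells and -100% = media-only wells without cells; nearly all actives have a fitted effect of over 55% in size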
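750 cells/well, RPMI + 5% FBS; 2 h settle, compound pin-transfer, 48 h at 37 degrees C. CellTiter-Glo 10 min RT, luminescence. Normalized to DMSO and media-only wells.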
HT1080 IDH1KD tx = toxicity to HT-1080 IDH1 knockdown cells (counter line); AID 686971; Potency, µM (top dose mostly 46.1 µM), for the others: at the highest dose activity, negative = toxicity, actives largely listed as cytotoxic; HT-1080 IDH1 knockdown viability, ATP luminescence, 48 h; 360,000 tested, 2% active;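 note: 0% = DMSO wells and -100% = cell-free medium wells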
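Luminescent ATP read-out (CellTiter-Glo, 10 min at room temperature) after 48 h compound exposure at 37 °C gave viability of IDH1-knockdown HT-1080 cells. Activity was normalised to DMSO and cell-free wells, then fitted as concentration-response curves.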
KB-V1 cytotox = kills drug-selected multidrug resistant KB-V1 cells. 400,000 tested, 3.4% active. Potency, µM (top dose mostly 46.1 µM), most hits filed as cytotoxic. KB-V1 MDR cells viability, CellTiter-Glo, 72 h; note: % is set by controls: 0 for no effect and ±100 for the full control effect; nearly all actives have a fitted effect of over 60% in size
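In this primary screen, KB-V1 cells overexpressing P-gp are incubated with library compounds (lowest to highest concentration) for 72 h at 37 degrees C before a luminescent ATP viability read.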
An asterisk follows results filed as active; ! = not confirmed by another sample; [ ] = dose if it differs, or a comment. A selection: hits, their analogues and other compounds. The true share with any hit is near 6.2%. Calls come from the whole dose curve; as a rule, active = well fitted curve in the direction sought with a large enough effect; inconclusive = small, poorly fitted or top-dose-only effect, or another doubt; inactive = no such curve, though single readings can be large; an effect the other way counts as inactive or inconclusive. Potency is the fitted concentration of half-maximal effect.

For CN(C)c1ccc(-c2nnc(SCC(=O)NCc3ccco3)n2C)cc1 the results were KB-3-1 cytotox inactive and KB-V1 cytotox inactive.
For O=C(NCCNC(=O)c1ccccn1)c1ccc(Cl)cc1 the results were ATXN viability inactive, KB-3-1 cytotox inactive, ATXN2 expr inh -11.2%, HT1080NT lethal -5.9%, HT1080 IDH1KD tx 1.9% and KB-V1 cytotox inactive.
CN(Cc1cc(Br)cc(Br)c1N)C1CCCCC1 was read as ATXN viability inactive and ATXN2 expr inh -12.9%.
Screening S=C(NCCN1CCOCC1)N/N=C/c1cccs1 returned ATXN viability 5.01µM*, KB-3-1 cytotox inactive, HT1080NT lethal 2.9%, HT1080 IDH1KD tx 15.5% and KB-V1 cytotox inactive.
Screening CN(C)Cc1c(C(=O)NCCOc2ccc(C(=O)NO)cc2)oc2ccccc12 returned ATXN2 expr inh 119.5%.
`CCOc1cc(-c2c(C#N)c(N)nc3c2CCCC3C)ccc1O` (configuration not stated) gave ATXN viability inactive, KB-3-1 cytotox inconclusive, ATXN2 expr inh -7.8%, HT1080NT lethal inconclusive, HT1080 IDH1KD tx inconclusive and KB-V1 cytotox 18.4µM*.
`CCOc1ccccc1NC(=O)C1CCN(S(=O)(=O)c2ccc3[nH]c(=O)oc3c2)CC1` gave ATXN viability inactive, KB-3-1 cytotox inactive, ATXN2 expr inh 11.4% and KB-V1 cytotox inactive.
`CN(C)N=Nc1nc[nH]c1C(N)=O` gave ATXN viability inactive, KB-3-1 cytotox inactive, ATXN2 expr inh inconclusive, HT1080NT lethal inconclusive, HT1080 IDH1KD tx -29.6% and KB-V1 cytotox inconclusive.
For CN(C)c1ccc(S(=O)(=O)N2CCCCC2)cc1NC(=O)CCNC(=O)c1ccc(Cl)cc1 the results were ATXN viability inactive, KB-3-1 cytotox inactive, ATXN2 expr inh 7.1%, HT1080NT lethal -0.7%, HT1080 IDH1KD tx -2.2% and KB-V1 cytotox 20.6µM*.
Screening Cc1c(CNC2CCC(C)CC2)c(C(=O)O)c(C)n1Cc1ccccc1F (configuration not stated) returned ATXN viability inconclusive, KB-3-1 cytotox inactive, ATXN2 expr inh -2.4% and KB-V1 cytotox inconclusive.
C[n+]1ccc(CO)cc1 was read as KB-3-1 cytotox inactive and KB-V1 cytotox inactive.
COc1cccc2cc(C(=O)Nc3ccc(CC(=O)O)cc3)c(=O)oc12 was read as ATXN viability inactive, KB-3-1 cytotox inactive, ATXN2 expr inh 3.55µM* and KB-V1 cytotox inactive.
Screening CCN(Cc1nc2cc(Cl)ccc2c(=O)[nH]1)C(=O)c1nn(C)c(=O)c2ccccc12 returned ATXN viability inactive, KB-3-1 cytotox inactive, ATXN2 expr inh -19.2%, HT1080NT lethal -11.6%, HT1080 IDH1KD tx -4.5% and KB-V1 cytotox 18.4µM*.
`CCC1CN(CCNC(=O)c2cc(C(C)C)nn2C)Cc2cc(OC)ccc2O1` (configuration not stated) gave ATXN viability inactive.
`CC(C)c1c(C(=O)N2CCN(CCO)CC2)cnn1-c1nccc(-c2cccs2)n1` gave ATXN viability inactive.
`CCCNC(=S)N1CCN(c2nc(-c3ccc(C)cc3)cs2)CC1` gave ATXN viability inactive, KB-3-1 cytotox inactive, ATXN2 expr inh inconclusive, HT1080NT lethal -23.5%, HT1080 IDH1KD tx -16.1% and KB-V1 cytotox inconclusive.
Screening CN(Cc1cccc(F)c1)C(=O)c1cccc(S(=O)(=O)N2CCN(Cc3ccccc3)CC2)c1 returned ATXN viability inactive, KB-3-1 cytotox inconclusive, ATXN2 expr inh -10.3%, HT1080NT lethal -1.4%, HT1080 IDH1KD tx -5.1% and KB-V1 cytotox inconclusive.
For Cc1ncc2c(c1CNC(=O)CN1CCCCC1)CCN(C(=O)c1ccc(F)cc1Cl)C2 the results were ATXN viability inactive.
For C=CCNC(=O)/C(=C/c1cn(-c2ccccc2)nc1-c1cccc([N+](=O)[O-])c1)NC(=O)c1ccccc1 the results were ATXN viability inactive, KB-3-1 cytotox inactive, ATXN2 expr inh 6.6%, HT1080NT lethal 5.0%, HT1080 IDH1KD tx 11.0% and KB-V1 cytotox 16.4µM*.
For COc1cc(-c2noc(C)c2C#CC2(N)CCCCC2)cc(OC)c1OC the results were ATXN viability inactive, KB-3-1 cytotox inconclusive, ATXN2 expr inh -2.1%, HT1080NT lethal -23.5%, HT1080 IDH1KD tx -22.5% and KB-V1 cytotox 20.6µM*!.
For N#Cc1cc([N+](=O)[O-])ccc1NCCCn1ccnc1 the results were ATXN viability inactive, KB-3-1 cytotox inactive, ATXN2 expr inh 6.3%, HT1080NT lethal -4.8%, HT1080 IDH1KD tx -3.0% and KB-V1 cytotox inactive.
For CCOCCCNC(=O)CN1C(=O)/C(=C/c2ccccc2)Sc2ccccc21 the results were ATXN viability inactive, KB-3-1 cytotox inactive, ATXN2 expr inh -1.0%, HT1080NT lethal 7.1%, HT1080 IDH1KD tx 2.7% and KB-V1 cytotox 14.6µM*.
`CCCN(CCC)S(=O)(=O)c1ccc(C(=O)OCCN2C(=O)c3cccc4c(N5CCOCC5)ccc(c34)C2=O)cc1` gave KB-3-1 cytotox inactive, ATXN2 expr inh 1.2%, HT1080NT lethal 11.5%, HT1080 IDH1KD tx 19.9% and KB-V1 cytotox 14.6µM*.
For O=C(C1CCCC1)N1CCC(CO)(Cc2ccccc2Cl)CC1 the results were ATXN viability inactive, KB-3-1 cytotox inactive, ATXN2 expr inh -23.1%[11.3 µM], HT1080NT lethal -20.8%, HT1080 IDH1KD tx -17.5% and KB-V1 cytotox inconclusive.
Screening c1ccc(-c2csc(N3CCOCC3)n2)cc1 returned ATXN viability inactive, KB-3-1 cytotox inactive, ATXN2 expr inh 70.9%, HT1080NT lethal 24.7%, HT1080 IDH1KD tx -1.0% and KB-V1 cytotox inactive.
Screening OC(c1ccccc1)(c1nc(-c2ccc(F)c(Cl)c2)cs1)C(F)(F)F (configuration not stated) returned ATXN viability inconclusive, KB-3-1 cytotox inactive, ATXN2 expr inh -38.4%, HT1080NT lethal inconclusive, HT1080 IDH1KD tx 18.4µM* and KB-V1 cytotox inactive.
